Values without a mark were called inactive.

This note sets out measurements from PubChem BioAssay.

This test in a line: osmotic lysis modulators in infected erythrocytes, primary screen, PSAC antagonist project, cell-based, P. falciparum Indochina, OD700, 3 h (AID 1156). To be noted: higher = more signal, called active from +8 up or from −8 down.
Take `COc1ccc([Si](C)(C)[C@@H]2[C@@H](CCO)O[C@]3(C(=O)N(Cc4cccc(N5CCOC5=O)c4)c4ccccc43)[C@H]2C)cc1`: the z-score is -0.28.

Consider `CCOC(=O)C1=CC[C@H]2C(=O)N(c3ccccc3)C(=O)[C@@H]12`, for which the z-score was 0.692.

Consider `CCOC(=O)C[C@H]1[C@H](OC(=O)c2ccc(C(=O)c3ccccc3)cc2)[C@@H](NC(=O)Cc2ccc(OC)cc2)c2cc(OCCCO)ccc2N1C(=O)c1ccc2ccccc2n1`, for which the z-score was -0.392.

With `COC(=O)[C@@]1(Cc2ccc(F)cc2)[C@H]2c3cc(C(=O)N(C)C)n(Cc4cc(C)n(C)n4)c3C[C@H]2CN1C(=O)c1ccccc1`, the z-score is 0.0419.

For the molecule `CCCC[C@@H]1C[C@H]1[C@@H](NC(=O)c1cccnc1)c1ccc(Cl)cc1`, the z-score was 0.395.

On to `[N-]=[N+]=Nc1ccccc1C[C@@]1(C(=O)N2CCCCC2)N=C(c2ccc(OCCCO)cc2)O[C@@H]1c1ccccc1N=[N+]=[N-]`, for which the z-score is 2.52.

Take `C=CCC(OC(C)=O)[C@@H]1[C@@H](N(Cc2ccc(-c3cccc(C(F)(F)F)c3)o2)C(=O)c2cccc3ccccc23)c2cc(OCCCO)ccc2N1C(=O)Cc1ccc2ccccc2c1` (stereo not given in full): the z-score is 1.31.

Regarding `CCCCN1CC=CC23O[C@@H]4C=CCOC(=O)[C@@H]4[C@H]2C(=O)N(CCCCCCO)[C@@H]3C1=O` (stereo not given in full), the z-score is 1.09.

Turning to `O=C1C2C=CC(C(O)C=Cc3ccc([N+](=O)[O-])cc3)N(n3cnnc3)C2C(=O)N1Cc1ccccc1` (stereo not given), the z-score was 0.956.

As for `O=C1[C@H]2C=C(Br)[C@H](C[C@@H]2OCCCCCCO)[C@@]12CO2`, the z-score is 1.2.
